Experimental data taken from PubChem BioAssay (NCATS).
Inconclusive results are not listed. A call without a number means that no potency is given here. The source made the active and inactive calls. Calls follow the shape of the full dose curve; tested in HEK293 reporter line.

Test: qHTS for Inhibitors of the Functional Ribonucleoprotein Complex (vRNP) of Lassa (LASV) Arenavirus: LASV Primary Screen - GLuc reporter signal (AID 1347082); also: nearly all actives have a fitted effect of over 60% in size
Details: LASV minigenome vRNP, Gaussia luciferase reporter; series mostly up to 57.5 µM
Potency is read from the fitted curve at half-maximal effect.

SMILES | Potency
O=C(CCCCCCC(=O)Nc1cccnc1)NO | inactive
CC(C)C[C@H](NC(=O)CNC(=O)c1cc(Cl)ccc1Cl)B1OC(=O)CC(CC(=O)O)(C(=O)O)O1 (stereo not given in full) | 7.69 µM (active)
O=C1NC(=O)C(c2cnc3ccccn23)=C1c1cn2c3c(cccc13)CN(C(=O)N1CCOCC1)CC2 | inactive
COc1cc(C(=O)N2CCC(N3CCN(C)CC3)CC2)ccc1Nc1ncc2c(n1)N(C)c1ccccc1C(=O)N2C | inactive

Test: qHTS for Inhibitors of the Functional Ribonucleoprotein Complex (vRNP) of Lassa (LASV) Arenavirus: Viability assay - alamar blue signal for LASV Primary Screen (AID 1347083); also: nearly all actives have a fitted effect of over 80% in size
Details: cell viability, alamar blue fluorescence (LASV minigenome counter-screen); series mostly up to 57.5 µM

SMILES | Potency
C[C@H](CCC(=O)O)[C@H]1CC[C@H]2[C@H]3[C@@H](CC[C@]12C)[C@@]1(C)CC[C@@H](O)C[C@H]1C[C@@H]3O | inactive
CNC(=O)c1c(F)cccc1Nc1nc(Nc2cc3c(cc2OC)CCN3C(=O)CN(C)C)nc2[nH]ccc12 | inactive
C[S+](C)CCC(N)C(=O)O (stereo not given) | inactive
O=c1[nH]c2cc(Cl)c(Cl)cc2[nH]c1=O | inactive
O=C1c2ccccc2-c2n[nH]c3cccc1c23 | 30.6 µM (active)
O=C(O)CCCCCC(=O)NN=C1CCCC1 | inactive
CCN(CC)CCNC(=O)c1ccc2nc(-c3ccccc3)c(-c3ccc(CN4CCC(n5c(=O)[nH]c6ccccc65)CC4)cc3)nc2c1 | 21.7 µM (active)
Oc1ccc(-c2ccc(-c3cc(Nc4cccc(CNC5CC5)c4)n[nH]3)cc2)c(O)c1 | 3.06 µM (active)
CC(C)C[C@H](CC(=O)O)C(=O)N[C@@H](Cc1c[nH]c2ccccc12)C(=O)N[C@@H](C)c1ccccc1 | inactive
N=c1ccn2c(n1)O[C@H]1[C@H](O)[C@@H](CO)O[C@H]12 | inactive
COC(=O)Nc1ccc(-c2nc(N3CCOCC3)c3cnn(C4CCN(Cc5cccnc5)CC4)c3n2)cc1 | 0.153 µM (active)
